From PubChem BioAssay
Shown are actives, neighbours in structure and some others; about 6.7% of the full set was active somewhere.
PINK1 modulator – A Quantitative High throughput Screen to Identify Chemical Modulators of PINK1 Expression; PINK1 immunofluorescence, high-content cytometry, 24 h; Potency, µM (doses to about 76.6 µM), for the others: at the top dose activation (PINK1 increase), hits mostly activators; hit rate 0.2% among 410,000; AID 624263, 2012; active means well fitted activation curve with a large enough effect; inconclusive means small, poorly fitted or top-dose-only effect; cell line not stated here; further: % of control where 0% means no effect; nearly all actives have a fitted effect of over 65% in size
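Stable cell line treated 24 h with compounds at 5 concentrations (CCCP controls), then fixed and immunostained for PINK1 plus nuclear and cell stains; PINK1 immunofluorescence quantified by laser-scanning microplate cytometry.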
MCF10A rereplic – A quantitative high throughput screen for small molecules that induce DNA re-replication in MCF 10a normal breast cells | MCF 10A DNA re-replication, Hoechst nuclear intensity, 48 h | Potency, µM (titrated, usually from 46.1 µM), for inactives: top-dose activity, positive = re-replication, most hits filed as activators | hit rate 2.9% among 350,000 | AID 624296, 2012; further: % of control where 0% means no effect; nearly all actives have a fitted effect of over 50% in size
KB-V1 cytotox – qHTS assay for MDR1-selective chemotherapeutics: Primary screen using the drug-selected MDR subline cells KB-V1; KB-V1 MDR cells viability, CellTiter-Glo, 72 h; Potency, µM (highest dose often 46.1 µM), hits mostly cytotoxic; hit rate 3.4% among 400,000; AID 1347076, 2019; further: on the % scale 0 is the no-effect control and ±100 the full control effect; nearly all actives have a fitted effect of over 60% in size
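Cells of the MDR subline KB-V1 are plated, dosed with compound at multiple concentrations, and incubated 72 h at 37 degrees C; CellTiter-Glo is then added and luminescence read after 10 min.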
KB-3-1 tox – qHTS assay for MDR1-selective chemotherapeutics: Primary screen using the parental adenocarcinoma cell KB-3-1 | hit rate 1.4% among 400,000 | KB-3-1 viability, CellTiter-Glo ATP luminescence, 72 h | Potency, µM (series often up to 46.1 µM), hits mostly cytotoxic | AID 1347075, 2019; further: on the % scale 0 is the no-effect control and ±100 the full control effect; nearly all actives have a fitted effect of over 60% in size
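Viability of parental KB-3-1 cells, measured by CellTiter-Glo luminescence, followed a 72 h incubation at 37 °C with pinned compounds in phenol-red-free DMEM containing 10% FBS.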
SW480 rerep – A quantitative high throughput screen for small molecules that induce DNA re-replication in SW480 colon adenocarcinoma cells | AID 624297, 2012 | SW480 DNA re-replication, Hoechst DNA content imaging, 48 h | hit rate 1.8% among 340,000 | Potency, µM (highest dose often 46.1 µM), without a hit: top-dose re-replication activation, actives largely listed as activators; further: % of control where 0% means no effect; nearly all actives have a fitted effect of over 55% in size
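Hoechst fluorescence of nuclei (405 nm excitation, 500-530 nm emission) measured by plate-scanning imager after 48 hr compound exposure at 37 C; re-replication scored as increased number of nuclei with elevated intensity.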
The depositor's hits bear a star; i = inactive; u = inconclusive; x = no result given; ! = not active in a repeat; [ ] = remark or other dose. Unless noted, the call rests on the fitted dose curve; in most records, active means well fitted curve in the direction sought with a large enough effect; inconclusive means small, poorly fitted or top-dose-only effect, or another doubt; inactive means no such curve, though single readings can be large; an effect the other way counts as inactive or inconclusive. Potency means the concentration at half of the fitted maximal effect.

SMILES	PINK1 modulator	MCF10A rereplic	KB-V1 cytotox	KB-3-1 tox	SW480 rerep
Cc1nn(CCCC(=O)NCCc2ccccc2)c(C)c1[N+](=O)[O-]	-1%	6%	i	i	-9%
O=C1C2C3C=CC(C3=C(c3ccccc3)c3ccccc3)C2C(=O)N1CCO (configuration not stated)	-4%	3%	21µM*	i	-3%
CC(NC(=O)c1cccnc1)c1nnc2n1CCN(Cc1ccc(-c3ccccc3Cl)o1)CC2 (configuration not stated)	3%	x	x	x	x
S=C(NCc1ccco1)N1CCN(c2nc(-c3ccc(Cl)cc3)cs2)CC1	13%	11%	i	u	4%
O=C(Cn1cc(SCc2cccc(F)c2)c2ccccc21)N1CCCC1	3%	x	x	x	x
Cc1nc2c(c(=O)c3ccccc3n2C)c(=O)n1C1CCCCCC1	3%	-3%	i	i	-8%
COc1ccc(NC(=O)C(=O)NCC(c2cccnc2)N2CCc3ccccc3C2)cc1 (configuration not stated)	-1%	x	i	i	x
COc1ccc(C(=O)NC2CCCc3c2cnn3-c2cc(F)cc(F)c2)c(OC)c1OC (configuration not stated)	5%	u	18µM*	u	1%
COc1ccc(C#Cc2c(C=O)n(C)c3ccccc23)cc1	u	u	i	u	21µM*
CCc1nc2c(OCc3ccccc3C)cccn2c1N(C)C(=O)c1ccco1	0%	x	i	i	x
CC1CCCN(S(=O)(=O)c2ccc3c(c2)c(=O)nc2ccc(Cl)cn23)C1 (configuration not stated)	3%	4.6µM*	i	i	u
C/C(=N\NC(=O)c1ccccc1O)c1ccc(Br)s1	1%	7%	u	i	x
CCOC(=O)C(=Cc1cc(=O)c(OC)co1)C(=O)OCC	-1%	1.6µM*	u	4.6µM*	u
COCCN(CCOC)S(=O)(=O)c1ccc(C(=O)Nc2sc3c(c2C(N)=O)CCCCC3)cc1	5%	18%	2.9µM*	i	4%
Cc1cccc(N2CCN(C(=O)CCc3nnc4n(CC(C)C)c(=O)c5ccccc5n34)CC2)c1C	-1%	x	x	x	x
CCCn1nc(NC(=O)c2cccs2)c2cc3ccccc3nc21	9%	5.8µM*	u	i	15µM*
Cc1ccc(-c2nc3cc(Cl)ccc3o2)cc1NC(=O)c1cc2ccccc2o1	1%	x	i	u	x
COc1ccc(CN2C(=O)CSCC2=O)cc1OC	1%	0%	u	i	-32%
COC(=O)Cn1c(=NC(=O)c2cc(-c3cccs3)nc3ccccc23)sc2cc(S(N)(=O)=O)ccc21	3%	7.3µM*	u	i	u
Cc1cc(C(=O)CSc2nnc(N)s2)c(C)n1Cc1cccs1	1%	16%	23µM*	u	-70%
COc1cccc(/C=N/Nc2ccc(C(=O)O)cc2)c1O	2%	-1%	u	16µM*	-8%
CN(C)c1nc(C=C(C#N)C#N)c(Cl)n1-c1ccc(F)cc1	-1%	u	u	u	7.3µM*
CO/N=C1\CCCc2c(C(=O)NN)sc(SC)c21	11%	16µM*	i	i	u
O=C1CN2Cc3c(ccc(Cl)c3Cl)N=C2N1	-1%	7%	0.16µM*	i	u
CCC(C)c1ccc(S(=O)(=O)Nc2cccnc2)cc1 (configuration not stated)	0%	2%	i	i	29%
SMILES	PINK1 modulator	MCF10A rereplic	KB-V1 cytotox	KB-3-1 tox	SW480 rerep
C[C@@H]1CN(Cc2ccc3c(c2)CN(Cc2nc(-c4ccccc4)cs2)CCO3)C[C@H](C)O1	0%	x	x	x	x
c1ccc(-n2nnnc2NC2CCCCC2)cc1	2.8µM*	28%	i	i	5%
Cc1ccc(NC(=O)CCNS(=O)(=O)c2ccc(OC(F)(F)F)cc2)c(O)c1	4%	-2%	u	i	-4%
CCOC(=O)c1ccc(NC(=O)CN2C(=O)NC3(CCCCCCC3)C2=O)cc1	2%	u	i	7.3µM*	u
CCCC(=Nc1ccccc1OC)C1=C(O)CC(c2ccccc2)CC1=O (configuration not stated)	4%	u	i	i	-6%
CN(C)c1ccc(CN2CCc3nc(N4CCN(c5ccccn5)CC4)ncc3C2)cc1	2%	x	u	u	x
COc1ccc(-n2nc([N+](=O)[O-])c(=NCCc3ccc(C)cc3)n2O)cc1	1%	7%	i	i	1%
Cn1nc(C(F)(F)F)c(/C=N/OC(=O)c2ccccc2Cl)c1SCc1ccc(Cl)cc1	-1%	u	u	u	-1%
COc1ccc2c(c1)CCc1c(C(=O)N3CCCc4ccccc43)noc1-2	-5%[38.3 µM]	u	7.3µM*	21µM*	12%
Cc1ccc(S[C@@H](CCN2CC[C@H](C)CCC2=O)c2ccccc2)cc1	-1%	u	12µM*!	u	-6%
CCOc1cc(C2C3=C(CCCC3=O)Nc3ccc4ncccc4c32)ccc1O (configuration not stated)	5%	u	i	13µM*	18µM*
CN(C)CC(=O)N1c2ccccc2CCc2ccc(NC(=O)c3ccc(N)cc3)cc21	0%	-3%	i	i	-3%
COC(=O)[C@@]12C[C@@H](CC(=O)NCc3cccc4ccccc34)C(=O)N(Cc3ccccc3)C1=CCC(C)(C)C2	x	x	21µM*	u	x
CCN(c1ccccc1)S(=O)(=O)c1ccc(C(=O)Nc2nnc(C3CC3)o2)cc1	4%	1%	7.3µM*	u	u
COc1ccc(CNC(=O)C[C@@H]2C[C@H]3c4cc(NC(=O)NC5CCCC5)ccc4O[C@H]3[C@H](CO)O2)cc1	0%	x	i	u	x
COc1cc(C(=O)Nc2ccccc2N2CCOCC2)ccc1OCc1c(C)noc1C	0%	1%	4.6µM*	i	-3%
COc1ccc(NC(=O)CN(C)C(C)C(=O)N2CCCCC2)cc1 (configuration not stated)	0%[38.3 µM]	-4%	12µM*	i	-6%
C=C(C)CSc1cc(C)c(C#N)c2nc3ccccc3n12	21%	5.8µM*	i	i	u
COc1ccc(OC)c(/C=C2\C=Cc3ccccc32)c1	3%	x	u	u	x
CC(C)Oc1ccc(CNC(=O)Cc2ccc(NC(=O)N3CCSc4ncccc43)cc2)cc1	6%	x	i	u	x
Cc1cccc(CSc2ncnc3c2cnn3Cc2ccccc2)c1	1%[38.3 µM]	u	15µM*	u	13%
O=C1N(CCCCN2C(=O)C3(OCCO3)c3ccccc32)c2ccccc2C12OCCO2	-2%	5%	i	i	-1%
